# In PubChem BioAssay (EPA / NIEHS):
# Some compounds were tested as several samples or in several runs, with calls that do not always agree. Active and inactive are the calls of the source. Rule for the calls: active = hit-call score of the fitted dose curve at least 0.9, where 1 is the maximum; inactive = score below 0.9.
# Assay: ATG_ISRE_CIS: Attagene CIS-FACTORIAL HepG2 Assay for human Interferon Regulatory Factor 1 (IRF1) binding to an Interferon-Stimulated Response Element (ISRE) (AID 2282948)
# Settings: HepG2 ISRE cis-reporter (Attagene), mRNA transcription readout; actives raise or lower the signal
# In short: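 Endogenous transcription factor activity read as reporter transcript abundance via RT-PCR and capillary electrophoresis. HepG2 cells transiently transfected, 24 h chemical exposure. Gain or loss fitted against DMSO baseline.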
SMILES,outcome,AC50
c1ccc2c(c1)sc1ccccc12,inactive,
Nc1ccc(Cl)cc1,inactive,
Nc1ccc2ccccc2c1,inactive,
Nc1ccc([N+](=O)[O-])cc1Cl,inactive,
CCOP(=S)(OCC)SCSCC,inactive,
CCOP(=S)(S)OCC,inactive,
OCC(F)(F)OC(F)(F)C(F)(F)OC(F)(F)C(F)(F)OC(F)(F)F,inactive,90 µM (active)
O=C(O)C(F)(F)C(F)(F)C(=O)O,inactive,
Cc1cc(C)c(C(=O)P(=O)(c2ccccc2)c2ccccc2)c(C)c1,inactive,
CC(C)(C)OOC(C)(C)C,inactive,
Cn1[nH]nnc1=S,inactive,
CCOP(=S)(Oc1ccc([N+](=O)[O-])cc1)c1ccccc1 (stereo not given),inactive,
FC(F)(F)C(F)(C(F)(F)F)C(F)(F)C(F)(F)CC1CO1 (stereo not given),inactive,
CCOC(=O)c1ccccc1N,inactive,
Oc1ccccc1Br,inactive,
CCOc1ccc(C(C)(C)COCc2cccc(Oc3ccccc3)c2)cc1,inactive,
CCCCc1ccccc1,inactive,
CC1=C(C(=O)Nc2ccccc2)S(=O)(=O)CCO1,,30.2 µM (active)
ClC(Cl)=C(c1ccc(Cl)cc1)c1ccccc1Cl,inactive,
CCCCC(CC)COC(=O)c1c(Br)c(Br)c(Br)c(Br)c1C(=O)OCC(CC)CCCC (stereo not given),inactive,

SMILES,outcome,AC50
OCC(F)(F)OC(F)(F)C(F)(F)OC(F)(F)C(F)(F)OC(F)(F)CO,inactive,
COP(=O)(O)OC,inactive,
Clc1ccc(Oc2ccccc2)cc1,inactive,
N#Cc1ccc(O)cc1,inactive,
O=C(O)C1C(C(=O)O)C2(Cl)C(Cl)=C(Cl)C1(Cl)C2(Cl)Cl (stereo not given),inactive,
CC(O)C#N (stereo not given),inactive,
CCN(CC)c1ccccc1,inactive,
CC(C)Nc1ccc(Nc2ccccc2)cc1,,43.2 µM (active)
OCC1CO1 (stereo not given),inactive,
CCCCC(CC)COP(=O)(Oc1ccccc1)Oc1ccccc1 (stereo not given),inactive,
CCCCCCCc1ccc(O)cc1,inactive,
ClC(Cl)c1ccccc1,inactive,
COP(N)(=S)OC,inactive,
CCCCN(CCCC)N=O,inactive,
CC(C)(C)N(NC(=O)c1ccc(Cl)cc1)C(=O)c1ccccc1,inactive,
c1ccc2c(c1)Nc1ccccc1S2,inactive,
O=P(Oc1ccccc1)(Oc1ccccc1)Oc1ccccc1,,33.4 µM (active)
CCNc1nc(Cl)nc(NC(C)(C)C)n1,inactive,
O=NN1CCCC1,inactive,
